# Laboratory results: ChEMBL document CHEMBL3988442, “University of Dundee, Small-Polar-MMV Screening Library” (2021)
# Among all 48,000 compounds or so, about 13,000 (27%) showed an effect of 50% or more. The list shows a part of the results.
# Tested on: Wolbachia pipientis
# Assay: Anti-Wolbachia Cell-Based Screen
# Format: functional
# Design: scale not given: in the data most compounds retested in dose-response had high values
# Details: 5 µM
row,Compound,Percent Effect
1,Cc1csc(CN2CCC3(CC2)COC(COCC2CC2)C3)n1.O=C(O)C(F)(F)F (configuration not stated),87.23%
2,CCC(C)(CC(=O)OC)NCc1cc(C)on1 (configuration not stated),-8.886%
3,Cc1ccc(C#N)c(N2CCC3(CCC(=O)N(CC(N)=O)C3)CC2)n1,-13.92%
4,CCCNC(=O)c1cc2c(c3ccccc3n2C)n1C(=O)N(C)C,-57.33%
5,CCC(CC)c1nnc(NC(=O)N2CCC(C(N)=O)CC2)s1,-0.6648%
6,Cc1ccsc1CN1CC2(CCN(C(=O)C3CC3)CC2)CC1C(=O)O (configuration not stated),-16.18%
7,O=C1NCc2ccccc2CC12CCCN(CCCc1ccccc1)C2 (configuration not stated),107.4%
8,c1ccc(CCCN2CCCC2Cn2cncn2)cc1 (configuration not stated),145.7%
9,Cc1nc(CN2CCOCC23CCN(c2ccc(C#N)cc2)CC3)cs1.O=C(O)C(F)(F)F,-24.99%
10,CC(Nc1ncnc2sccc12)c1cnn(C)c1 (configuration not stated),-17.23%
11,COC(=O)NCC(=O)N1CCCC1c1nc(-c2ccccc2F)c[nH]1 (configuration not stated),0.1259%
12,Cc1cc(Br)oc1C(=O)N1CCC(N(C)C)CC1,-50.6%
13,Cc1ccc(NC2CCN(C(=O)CCc3cscn3)CC2)nn1,118.6%
14,COCCNC(=O)N1CCN(C(C)C(=O)NC(C)C)CC1 (configuration not stated),2.251%
15,CC(C)(O)CCc1ccc(C(=O)NCCC2CCCOC2)cc1 (configuration not stated),-14.7%
16,CCCN1CC(NC(=O)Nc2nc(C)n(C(C)C)n2)CC1=O (configuration not stated),-10.65%
17,Cc1nc(CN2C(=O)CCC23CCN(c2ncccc2C)CC3)cs1,91.84%
18,O=C(NC1CCCC1)c1cc(Cn2cnc3ccccc32)on1,-23.61%
19,NC(=O)c1cccc(CC2CCN(C(=O)Cn3cnnn3)C2)c1 (configuration not stated),-10.16%
20,Cc1nc(N2CCN(C(=O)c3ccccc3)CC2)c2c(n1)c(C)nn2C,38.43%
21,CSCCC(NC(N)=O)C(=O)Nc1ccc(-n2cccn2)nc1 (configuration not stated),-4.081%

row,Compound,Percent Effect
1,COCCOc1cccc(CNCC2CN(C)CCO2)c1 (configuration not stated),121.8%
2,Cc1ccc(CNC(=O)N2CCN(Cc3ccsc3)CC2)n1C,2.843%
3,O=C(CCCC1CCCC1)NS(=O)(=O)CC1CC1,4.87%
4,CCn1ccnc1CN1CCN(C(C)C(=O)N2CCCCCC2)CC1 (configuration not stated),83.63%
5,CS(=O)(=O)N1Cc2nccn2CC(CN2CCCC2=O)C1 (configuration not stated),-14.04%
6,CC(C)c1noc(C(C)N2CCN(CCc3ccncc3)CC2)n1 (configuration not stated),-3.07%
7,Cc1noc(C)c1-c1cccc(CC2CCN(C(=O)CCC(=O)O)C2)n1 (configuration not stated),2.064%
8,Cc1noc(C)c1CNC(=O)N1Cc2ccccc2N(C)CC1C (configuration not stated),7.877%
9,COc1ccc2c(c1)C(NCCc1ccccn1)CCCO2 (configuration not stated),1.37%
10,CCC(NC(N)=O)c1ccccc1OCC(=O)N1CCCC1 (configuration not stated),-5.34%
11,CCOc1cc([C@H]2N[C@@H](c3nc(C)cs3)Cc3ccsc32)ccc1OC,131.4%
12,Cc1nccn1CCC1CCN(C2CCC3(CCNCC3)CC2)CC1,84.73%
13,CS(=O)(=O)CCC(=O)N(CCc1cccc(F)c1)C1CC1,102.1%
14,CN(CCC#N)C(=O)CN1CCCC1c1ccsc1 (configuration not stated),1.248%
15,CNC(=O)[C@H]1C[C@@H]2CN(C(=O)Nc3ccc(F)cc3)C[C@H]1O2,-4.608%
16,CCCn1nnnc1CN(c1ccc(C)cc1)C(C)C,3.327%
17,CNC(=O)C1(c2cnccn2)CCCN1C(=O)c1ncccc1C (configuration not stated),109.2%
18,CC(C)Cc1cc(C(=O)NCCn2nc3ccccn3c2=O)[nH]n1,-3.6%
19,COCC1CN(C(=O)CC2Cc3ccccc3C2)Cc2c1cnn2C (configuration not stated),-1.669%
20,Cn1nc2c(c1NC(=O)c1ccc(C3CCCN3C3CCC3)s1)CCC2 (configuration not stated),91.78%
21,COc1cccc(CNC(=O)NC2(c3nc(C)no3)CCCCC2)c1,-3.756%

row,Compound,Percent Effect
1,CCOC(=O)C1CCN(C(=O)c2cc(Br)ccc2-n2cnnn2)CC1,129.1%
2,Cc1cnn(CCC(=O)N2CCCN(c3cccnn3)CC2)c1,7.961%
3,Cc1ccc(C(=O)O)cc1S(=O)(=O)N(CC(C)O)c1ccccc1 (configuration not stated),-9.364%
4,O=c1ccc2c([nH]1)CCC(NCc1ccncc1)C2 (configuration not stated),106.2%
5,Cc1ncc(-c2ccnc(N3CCCCC3)n2)c(=O)[nH]1,2.763%
6,Cc1nnc(SCCNC(=O)c2cc(S(N)(=O)=O)ccc2F)s1,5.633%
7,Oc1cc(-c2nccs2)nc(C2CCN(Cc3cccs3)CC2)n1,87.73%
8,O=C(CCc1ccco1)NCC1CCCN1c1cccnn1 (configuration not stated),2.662%
9,COC(=O)CCC(=O)N1CCc2nc(C(=O)N3CCCCC3)sc2CC1,-23.17%
10,CCc1nc(C)sc1CN1CC[C@@](O)(C2CC2)[C@H](C)C1,90.8%
11,Cc1cc(CC(C)NC(=O)COc2ccc(F)cc2F)[nH]n1 (configuration not stated),17.04%
12,CCc1nc(CN2CCCN(c3cnc4ccccc4n3)CC2)no1,-8.028%
13,Cc1cccc(COc2ccc(NC(=O)C(C)NC(N)=O)c(C)c2)c1 (configuration not stated),-6.983%
14,CC(C)c1nccn1-c1cccc(C2CCN(C)CC2)n1,4.105%
15,O=C(O)C(F)(F)F.O=C(O)C(F)(F)F.O=C1N(Cc2cccnc2)CCC12CCCN(c1ncccn1)C2 (configuration not stated),94.5%
16,CCN1C(=O)CCC12CCN(S(=O)(=O)c1ccccc1)CC2,-5.531%
17,CC(C)(C)c1noc(CCC(=O)N(CC2CCOC2)C2CC2)n1 (configuration not stated),7.667%
18,Cc1cccc(N2CCN(Cc3nc(CC4CC4)no3)CC2)n1,-32.1%
19,Cc1nc(-c2cccc(N3CCC(NC4CCOCC4)CC3)c2)cs1,-8.689%
20,CCN(C(=O)c1cc(C)nc2ccccc12)C1CC(=O)NC1=O (configuration not stated),9.266%
